Data reported in PubChem BioAssay (Tox21).
Records with an inconclusive call do not appear. Calls of active or inactive are those of the source. The call rests on the fitted dose curve.
On the % scale 0 is the no-effect control and ±100 the full control effect; potency means the concentration at half of the fitted maximal effect.

Assay: p53 small molecule agonists, cell-based qHTS assay with human liver microsomes: qHTS cell viability counter screen (AID 1963579); further: nearly all actives have a fitted effect of over 45% in size
Conditions: p53RE-bla HCT-116 viability, ATP luminescence, 16 h, HLM; series mostly up to 66 µM; activity change, negative = cytotoxicity: at the top concentration
In short: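 Seed p53RE-bla cells at 4,000 per well; incubate 5 h at 37 C; add compound, human liver microsomes and NADPH; incubate 16 h at 37 C; add CellTiter-Glo; after 30 min at room temperature, read luminescence.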
In the case of `CN(CCCN1c2ccccc2CCc2ccccc21)CC(=O)c1ccc(Cl)cc1`, the “activity change, negative = cytotoxicity” value is reported as 10.5% [at 30.3 µM] (inactive).
With `Oc1ccc(C2(c3ccc(O)cc3)CC3CC2C2CCCC32)cc1` (stereo unspecified) the Potency was 17.5 µM (active).
In the case of `CC(CO)(CO)CO`, the “activity change, negative = cytotoxicity” value is reported as 5.26% (inactive).
For `C/C=C1\[C@H]2C=C(C)C[C@]1(N)c1ccc(=O)[nH]c1C2`, the “activity change, negative = cytotoxicity” value was 4.71% [at 30.3 µM] (inactive).
In the case of `CCN1/C(=C/C=C/c2sc3ccccc3[n+]2CC)Sc2ccccc21`, the activity change, negative = cytotoxicity is reported as 8.44% [at 13.5 µM] (inactive).
In the case of `CCCC(=O)OC`, the “activity change, negative = cytotoxicity” value is reported as 4.19% (inactive).
In the case of `C/C=C/C=C/CO`, the “activity change, negative = cytotoxicity” value is reported as -6.31% (inactive).
With `OCCOCC#CCOCCO` the “activity change, negative = cytotoxicity” value was 0.0524% (inactive).
In the case of `CN(C)CCCN1c2ccccc2Sc2ccc(Cl)cc21`, the Potency is reported as “inactive”.
With `Cc1ccc(O)c2ncccc12` the “activity change, negative = cytotoxicity” value was -18.4% [at 30.3 µM] (inactive).
With `CCCCN1C(=O)[C@@H]([C@H](O)C2CCCCC2)NC(=O)C12CCN(Cc1ccc(Oc3ccc(C(=O)O)cc3)cc1)CC2` the “activity change, negative = cytotoxicity” value was 23.5% (inactive).
For `CC(=O)OC(C)OC(C)=O`, the “activity change, negative = cytotoxicity” value was 1.02% (inactive).
In the case of `CCN(CC)CCOC(=O)C(c1ccccc1)C1CCCCC1` (stereo unspecified), the “activity change, negative = cytotoxicity” value is reported as -2.93% [at 30.3 µM] (inactive).
In the case of `CC1=CC(=C(c2ccc(N)cc2)c2ccc(N)cc2)C=CC1=N`, the activity change, negative = cytotoxicity is reported as -13.2% [at 5.99 µM] (inactive).
For `O=[N+]([O-])c1cccc(C(F)(F)F)c1`, the “activity change, negative = cytotoxicity” value was 1.2% (inactive).
For `CC1(C)[C@@H](O)CC[C@]2(C)[C@H]3C(=O)C=C4[C@@H]5C[C@@](C)(C(=O)O)CC[C@]5(C)CC[C@@]4(C)[C@]3(C)CC[C@@H]12`, the Potency was 32 µM (active).
For `O=C(/C=C/c1ccccc1)OCCc1ccccc1`, the “activity change, negative = cytotoxicity” value was -3.77% (inactive).
In the case of `O=C(O)Cc1cc(I)c(Oc2ccc(O)c(I)c2)c(I)c1`, the “activity change, negative = cytotoxicity” value is reported as -6.89% (inactive).
In the case of `O=Cc1ccc(O)c(O)c1O`, the “activity change, negative = cytotoxicity” value is reported as 20.6% [at 30.3 µM] (inactive).
For `C=CCCCCCCC=C`, the “activity change, negative = cytotoxicity” value was -5.91% (inactive).
For `Cc1cccc(Nc2ccccc2)c1`, the “activity change, negative = cytotoxicity” value was -6.95% (inactive).
